Results published in PubChem BioAssay (NCI).
About 83,000 compounds went through this panel and 20% of them were active in at least one assay; those are over-represented in the sample as a whole.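 Compound tested at a single concentration for 48 hours in 96-well plates; a percent growth value below 10 was scored as active.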 A number with no mark means an inactive call. Active and inactive are the calls of the source.

System: BT-549 breast
Assay: NCI-60 one-dose screen, 48 h (100 = growth as untreated, 0 = no growth, -100 = all killed)
Settings: 10 µM unless noted

Row | Structure (SMILES) | growth
1 | Cc1cc(N(CCCl)CCCl)ccc1/C=N\NC(=O)c1ccncc1 | 75.1%
2 | CCCCCC1(CCBr)C(=O)NC(=O)NC1=O | 90.5%
3 | CC(=O)O[C@H]1CC[C@]2(C)[C@H]3CC[C@]4(C)[C@@H](OC(C)=O)CC[C@H]4[C@@H]3[C@@H](C)[C@]2(O)C1 | 113%
4 | Nc1ccc2c(c1)oc1ccccc12 | 97.9%

System: MDA-MB-435 melanoma
Assay: as above
Settings: 10 µM unless noted

Row | Structure (SMILES) | growth
5 | COC(=O)N[C@H]1CCc2c(Br)c(OC)c(OC)c(OC)c2-c2ccc(SC)c(=O)cc21 | -55.7% (active)
6 | O=C(N/N=C/c1ccc(N(CCCl)CCCl)cc1)c1cccc2ccccc12 | 13.8%
7 | O=[N+]([O-])c1c(Br)sc(Br)c1[N+](=O)[O-] | 17.5%
8 | COC(=O)C12CC(NC(=O)c3csc([C@@H](C[C@H](C(C)C)N(C)C(=O)[C@@H](NC(=O)[C@H]4CCCCN4C)C(C)C)OC(C)=O)n3)(C1)C2 | -43.7% (active)
9 | CC(=O)OC1CCC2(C)C(CCC3C2CC(=O)C2(C)C3CC(Sc3ccc(N(CCCl)CCCl)cc3)C2C(C)=O)C1 (stereo not given) | 105%
10 | Oc1c(CCl)cc(Cl)cc1CCl | 102%
11 | CC(=O)OCc1cc[c]([Hg][Cl])o1 | 29.4%
12 | COc1ccc(O)c(CNC(=O)CN2CCCC2=O)c1 | 101%
13 | CC12CCC(O)CC1=CCC1C2CCC2(C)C(O)CCC12 (stereo not given) | 104%
14 | Cc1cc(N(CCCl)CCCl)ccc1/C=N\NC(=O)c1ccncc1 | 89.1%
15 | Cc1ccc(C(=O)NCCCOc2ccc(N3C(N)=NC(N)=NC3(C)C)cc2Cl)cc1S(=O)(=O)F | 73.1%
